VACV E9 pol inh = vaccinia E9 polymerase processive synthesis inhibitors, primary screen, biochemical, absorbance. 46,000 compounds, 0.94% hits. Vaccinia virus DNA polymerase (E9) processive complex. normalized absorbance, % (no concentration beside the values). in vitro processive DNA synthesis, absorbance read-out; stronger effect = lower value; in the data active = normalized absorbance mostly below about 85%, no sharp cut-off; inactive = mostly above about 86%
* hit, by the source's call; ! = not confirmed by another sample. This excerpt belongs to a sample that is enriched for hits.

SMILES	VACV E9 pol inh
CC(O)c1ccc(-n2cccc2)cc1 (stereo not given)	86
NC(N)=NC(=O)c1nc(Cl)c(N)nc1N	63*!
Oc1ccc(Nc2nc(N3CCOCC3)c3ccccc3n2)cc1	89
Cc1ccc2cc3cc(C(=O)NCCCN4CCCCCC4)sc3nc2c1	66*
Cc1ccc(C)c(CSC2=NCCN2C(=O)COc2ccccc2)c1	101
O=S(=O)(Cc1ccccc1)c1nc2ccccc2n1Cc1ccc(Br)cc1	100
CN(C)Cc1cc2ccccc2[nH]1	100
COc1ccc2c(c1)c(-c1csc(N)n1)c(C)n2C	103
O=C(CCn1c(=O)oc2ccccc21)NCc1ccccc1	99
Cc1ccc(C(=O)Nc2nnc(-c3ccccc3)s2)cc1	100
Cc1ccc2oc(=O)c3cc(C(=O)NCCN4CCCCC4C)sc3c2c1 (stereo not given)	62*
CCC(=O)Nc1cccc(-c2nnc3c4ccccc4c(C)nn23)c1	101
CC[C@@]1(O)C[C@H](OC2CC(N(C)C)C(OC3CC(O)C(OC4CCC(=O)C(C)O4)C(C)O3)C(C)O2)c2c(cc3c(c2O)C(=O)c2c(O)cccc2C3=O)[C@H]1C(=O)OC (stereo not given in full)	38*
Cn1cc(SCC(=O)NCc2ccco2)c2ccccc21	100
CC[n+]1c(/C=C/Nc2ccccc2)sc2ccccc21	99
COc1ccc(C(=O)CSc2ncccn2)cc1	103
Cc1cc(C)cc(OCCn2c(-c3ccc(Cl)cc3)nc3ccccc3c2=O)c1	100
O=C(O)c1ccccc1-c1ccc(/C=N/N2C(=O)C3C4C=CC(C4)C3C2=O)o1 (stereo not given)	100
O=C(c1ccccc1F)N1CCC(Cc2ccccc2)CC1	97
O=C(NCSc1nc2ccccc2s1)C(F)(F)F	102

Compound activity: PubChem BioAssay, ICCB-Longwood Screening Facility, Harvard Medical School
